# This is a sample that favours compounds with a hit; in the whole collection about 3.7% have one here.
# HepG2 viability: kills HepG2 cells in TGF-b inhibitor counter-screen | Potency, µM (top dose mostly 46.1 µM), usual class: cytotoxic | actives 0.76% (n = 410,000) | HepG2 CAGA-GFP viability, ATP luminescence, 18 h | AID 588856
#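 CellTiter-Glo luminescence gave cytotoxicity after 18 hours at 37 degrees C. The cells were HepG2 CAGA-GFP in 1% FBS DMEM, stimulated with 500 pg/mL TGF-beta after compound addition. %Activity was normalised to no-cell wells (complete cell-killing) and DMSO (no toxicity), and curves were fitted and classified.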
# TGFb inhibitor: inhibitors of TGF-b signaling | HepG2 CAGA-GFP TGF-b/SMAD3 reporter, GFP fluorescence, 18 h; TGF-beta stimulated, 500 pg/mL final | Potency, µM (doses to about 46.1 µM), hits mostly inhibitors | actives 1.2% (n = 410,000) | AID 588855; also: nearly all actives have a fitted effect of over 65% in size
#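 Per well, imaged GFP fluorescence of HEPG2 CAGA-GFP cells gives the signal; cells get compound, then TGF-beta (500 pg/mL final), 18 h at 37 degrees C; %Activity versus -TGF-beta and +DMSO controls.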
# GLP1R inv ag: GLP-1 receptor (human) inverse agonism | P43220 | HEK293 GLP-1R CRE-luciferase, luminescence, 24 h; GLP-1R form is constitutively active | Potency, µM (doses to about 38.3 µM), actives largely listed as inhibitors | actives 1.6% (n = 410,000) | AID 624417; also: nearly all actives have a fitted effect of over 55% in size
# Target sequence (P43220 whole entry, looked up): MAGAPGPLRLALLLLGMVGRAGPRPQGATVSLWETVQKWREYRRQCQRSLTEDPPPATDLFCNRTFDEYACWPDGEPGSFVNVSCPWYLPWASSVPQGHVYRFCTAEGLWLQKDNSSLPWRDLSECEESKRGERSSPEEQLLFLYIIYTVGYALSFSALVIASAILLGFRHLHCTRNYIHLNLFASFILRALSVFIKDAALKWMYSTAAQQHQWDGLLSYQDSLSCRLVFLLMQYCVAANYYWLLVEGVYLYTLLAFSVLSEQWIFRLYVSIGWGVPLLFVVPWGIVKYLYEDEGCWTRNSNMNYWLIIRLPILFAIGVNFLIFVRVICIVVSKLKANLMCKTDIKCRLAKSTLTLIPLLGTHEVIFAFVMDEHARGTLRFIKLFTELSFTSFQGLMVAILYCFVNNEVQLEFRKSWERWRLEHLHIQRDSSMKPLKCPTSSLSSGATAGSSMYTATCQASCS
#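 Luminescence readout: a drop in cAMP-driven luciferase signal flags inverse agonism at a constitutively active GLP-1R stably expressed in HEK293. Compound exposure lasted 24 hr at 37 deg C, 5% CO2.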
# GLP-1R agonist: agonists of human GLP-1 receptor; P43220; HEK293 GLP-1R CRE-luciferase, luminescence, 4-6 h; cells express a hypersensitive GLP-1R form; Potency, µM (doses to about 45.6 µM), most hits filed as activators; actives 0.007% (n = 380,000)
# S2 tox: reduces viability in counter-screen for ATXN expression inhibitors. actives 0.49% (n = 400,000). AID 651635. S2 cells (HEK-293 line with an ATXN2-luciferase reporter) viability, CellTiter-Fluor protease fluorescence, 24 h. Potency, µM (top dose mostly 56.7 µM), usual class: cytotoxic; also: nearly all actives have a fitted effect of over 40% in size
# ATXN2 expr inh: inhibitors of ATXN2 expression; HEK-293 ATXN2-luciferase reporter, luminescence, 24 h; Potency, µM (highest dose often 57 µM), hits mostly inhibitors; actives 0.72% (n = 360,000); AID 1745845; also: nearly all actives have a fitted effect of over 55% in size
#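 qHTS (up to 57 uM final) was run with 24 h compound exposure of reporter cells at 37 °C. Each well was multiplexed: SteadyGlo luminescence measured ATXN2-luciferase expression after a fluorogenic Gly-Phe-AFC viability readout (25 uM final).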
# Hits are given with their value; i = inactive; ? = inconclusive; nt = no result shown; ! = not confirmed by another sample. Calls follow the shape of the dose curve; as a rule, active = well fitted curve in the direction sought with a large enough effect; inconclusive = small, poorly fitted or top-dose-only effect, or another doubt; inactive = no such curve, though single readings can be large; an effect the other way counts as inactive or inconclusive.
SMILES,HepG2 viability,TGFb inhibitor,GLP1R inv ag,GLP-1R agonist,S2 tox,ATXN2 expr inh
O=C(CC1(O)C(=O)Nc2cc(Cl)cc(Cl)c21)c1ccncc1 (stereo not drawn),i,?,i,i,25µM,?
O=C(Nc1ccc(S(=O)(=O)N2CCOCC2)cc1)c1cc(Cl)ccc1NS(=O)(=O)c1ccc(Cl)s1,nt,nt,nt,nt,16µM!,i
COc1cc(Nc2c3c(nc4ccccc24)CCC3)cc(OC)c1OC,i,?,?,i,?,i
CCOc1ccc(NC(=O)C2CCN(c3nnc(-n4c(C)ccc4C)s3)CC2)cc1,i,nt,i,nt,nt,nt
Cc1ccc(C(NC(=O)C2CCN(CCOc3ccc(Cl)cc3)CC2)c2ccccn2)cc1 (stereo not drawn),i,?,?,i,?,i
COc1cc(C)ccc1OCc1cc(C(=O)NC(c2ccccn2)C(F)(F)F)no1 (stereo not drawn),i,i,13µM,i,i,nt
COc1cccc(CNC(=O)c2c(OC)cc(=O)n3c2CCN(C(=O)C2=C(C)OCCO2)CC3)c1,nt,nt,nt,nt,i,nt
CCc1ccc(C(c2ccccc2)c2c(C)[nH]c3ccccc23)s1 (stereo not drawn),i,?,?,i,nt,?
CS(=O)(=O)c1ccc(/C=C2\C=Cc3ccccc32)cc1,i,i,nt,nt,nt,nt
O=C(CP(=O)(c1ccccc1)c1ccccc1)Nc1nc2ccc(Cl)cc2s1,i,?,11.2µM,i,i,i
COc1cc2ccccc2cc1C(=O)NC1CCC(C)CC1 (stereo not drawn),i,i,10µM,?,i,i
Cc1cccc(Oc2ccc(NC(=O)c3ccccc3C(=O)O)cc2)c1C,i,i,i,i,i,i
Oc1ccc(Nc2nc(-c3ccccc3)nc3ccccc23)cc1,i,i,?,i,i,i
CC(C)OCc1cc(CN2CCN(c3ccccc3)CC2)c(O)c2ncccc12,i,2.24µM,?,nt,?,1.26µM
O=C(N/N=C/c1ccc(O)cc1O)c1ccc(NC(=O)C2CCCCC2)cc1,i,?,?,i,?,5.62µM
CCOC(=O)c1c(C)nn(-c2ccc(NC(=O)c3cccs3)cc2)c1C,i,i,?,i,i,28µM
CCCCCCCNC1=CC(=O)CC(c2ccccc2)C1 (stereo not drawn),i,?,11µM,i,i,?
Oc1cc(-c2cccs2)cc2c1OCCN(Cc1cn[nH]c1-c1ccc(Cl)cc1)C2,nt,nt,nt,nt,i,nt
Cc1ccc2c(c1)nnn2C1CCN(S(=O)(=O)c2ccc(C(=O)N3C(C)CCCC3C)cc2)CC1 (stereo not drawn),i,?,4µM,i,?,?
C=C1CCN(C(C(=O)O)C(C)C)S(=O)(=O)c2ccccc21 (stereo not drawn),i,i,nt,nt,nt,nt
CC(=NNC(=S)N1CC2CCC(CC2)C1)c1ccncn1,i,?,?,i,?,0.32µM
O=C(c1cc(C2CC2)nc2ccc(Br)cc12)N1N=C(C(F)F)CC1(O)C(F)F (stereo not drawn),i,7.9µM,?,i,?,?
COc1cc(NC(=O)Nc2nc(C(N)C3CCCCC3)cs2)cc(OC)c1OC (stereo not drawn),11µM,?,?,i,?,?
Cc1ccc2nc(N(CCCN(C)C)C(=O)c3ccc(Br)s3)sc2c1,13µM!,?,?,i,22µM!,?
CC(C)(C)CC(=O)OCC(=O)[C@@]1(O)CC[C@H]2[C@@H]3CCC4=CC(=O)C=C[C@]4(C)[C@H]3[C@@H](O)C[C@@]21C,nt,nt,nt,nt,?,i
SMILES,HepG2 viability,TGFb inhibitor,GLP1R inv ag,GLP-1R agonist,S2 tox,ATXN2 expr inh
S=C(NCCc1ccc(Cl)cc1)Nc1ccc(Cl)cc1Cl,i,?,10µM,i,?,?
Cc1cc(O)c(C(C)C)cc1N=Cc1ccccc1[N+](=O)[O-],i,i,?,i,?,18µM
COC(=O)c1cc2c(n1S(=O)(=O)c1ccc(C)cc1)C(=O)C(=O)c1[nH]cc(C(=O)OCc3ccccc3)c1-2,0.71µM,?,?,i,4.7µM,3µM
CCOc1ccccc1NC(=O)CSc1ccc2nc(-c3ccccc3)cn2n1,i,i,i,nt,?,i
N#Cc1ccc(-c2nc3ccc(Br)cc3c(=O)n2O)cc1,i,i,i,i,i,i
O=C(NCCc1nc2ccccc2n1CCOc1cccc2ccccc12)C1CCCCC1,i,i,nt,nt,nt,nt
CCCN(CCC)c1ccc(/C=C/c2sc3ccccc3[n+]2CCCCI)cc1,14µM,6.3µM,nt,nt,nt,nt
COc1ccccc1-c1ccnc(-n2ncc(C(=O)NCC3(N4CCOCC4)CCCC3)c2C)n1,nt,nt,nt,nt,i,nt
O=C(c1ccc(C(F)(F)F)cc1)N(Cc1cc2ccc(F)cc2nc1N1CCOCC1)C1CC1,nt,nt,nt,nt,i,nt
Oc1c(C(Nc2cccc(C(F)(F)F)c2)c2cccnc2)ccc2cccnc12 (stereo not drawn),i,?,?,i,i,?
CCc1ccc(-c2cc(C)no2)cc1S(=O)(=O)NCCN1CCC(C)CC1,i,i,?,i,i,i
COc1ccc(Cl)cc1NC(=O)C1CC(=O)N(C2CCCCC2)C1 (stereo not drawn),i,i,?,i,i,i
CNS(=O)(=O)c1cccc(C(=O)OCC(=O)c2ccc3c(c2)OCCO3)c1,i,i,?,i,i,17.8µM
COC(=O)c1ccc2c(c1)C(C)(C)C(/C=C/c1ccccc1O)=[N+]2C,6.3µM,?,?,i,7.9µM,3.5µM
COC(=O)[C@@]1(Cc2ccc(OC)cc2)[C@@H]2C(=CC(=O)[C@H]2CC(=O)C(=O)N2CCCC2)CN1C(=O)c1ccccc1,i,?,?,i,28µM,?
O=C(NC1CCCC1)c1ccc(CSc2nc3cccnc3n2Cc2ccccc2)cc1,i,18µM,i,nt,i,i
O=C(Nc1cc(Br)ccc1O)C1CC(c2ccccc2Cl)=NO1 (stereo not drawn),i,16µM,?,i,i,i
Cc1nn2c(N3CCN(CCO)CC3)c3c(nc2c1-c1ccccc1)CCCC3,i,?,3.55µM,i,?,i
COc1ccc(F)c(Cn2cnc3c(cnn3C(C)(C)C)c2=O)c1Cl,i,i,nt,nt,nt,nt
CCOC(=O)C1CCCN(C(=O)c2cnn(-c3nccc(-c4cc(C)sc4C)n3)c2C)C1 (stereo not drawn),nt,nt,nt,nt,i,nt
CC[C@@H](CO)NCCN[C@@H](CC)CO,nt,nt,nt,nt,i,i
CCOC(=O)C1=C(c2ccccc2)N=c2sc(=Cc3cc(OC)c(OC)c(OC)c3)c(=O)n2C1c1cccs1 (stereo not drawn),i,i,i,i,i,i
Oc1ccc(Nc2nc(-c3ccc(Cl)cc3)nc3ccccc23)cc1,14.1µM,?,?,nt,nt,nt
CC1(C)CC(NC(=O)COc2ccc(Cl)cc2Cl)CC(C)(C)N1,i,i,?,i,i,i
